Experimental data: PubChem BioAssay (NCI)
Where “and” joins values, the source holds several entries; their conditions need not be identical. Identical values can stand only once. About 79,000 compounds went through this panel and 15% of them were active in at least one assay; those are over-represented in the sample as a whole. More than one record can exist for a structure, and the calls need not agree. Calls of active or inactive are those of the source. No stated cut-off is given here; in the data, active means growth inhibition above about 70%; inactive means the rest.

How the values were obtained:
[1] = NCI Yeast Anticancer Drug Screen. Data for the rad50 strain (AID 155);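 further: 0% = growth of vehicle-only cultures of the same strain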; conditions: S. cerevisiae rad50 strain growth inhibition, stronger effect = higher value
How it was run: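 Compounds were tested on a yeast strain with an engineered DNA damage repair alteration; the reported value is growth inhibition normalised to vehicle treatment.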

[2] = NCI Yeast Anticancer Drug Screen. Data for the mec2-1 strain (AID 157); conditions: S. cerevisiae mec2-1 strain, stronger effect = higher value
How it was run: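 Strain: mec2-1 (DNA repair/cell cycle alteration). Compound exposure, then growth measured; inhibition expressed relative to vehicle.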

[3] = NCI Yeast Anticancer Drug Screen. Data for the sgs1 mgt1 strain (AID 161);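 further: 0% = growth of cultures given vehicle only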; conditions: S. cerevisiae sgs1 mgt1 strain, stronger effect = higher value
How it was run: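 Read-out: growth inhibition vs vehicle controls. Cells: mutant yeast strain deficient in DNA damage repair.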

[4] = NCI Yeast Anticancer Drug Screen. Data for the cln2 rad14 strain (AID 165);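 further: 0% = growth equal to vehicle treated cultures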; conditions: S. cerevisiae cln2 rad14 strain, stronger effect = higher value
How it was run: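 Compounds are applied to the cln2 rad14 yeast strain, and growth is then compared with that of vehicle-treated cultures to give inhibition.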

[5] = NCI Yeast Anticancer Drug Screen. Data for the bub3 strain (AID 167); conditions: S. cerevisiae bub3 mutant strain, stronger effect = higher value
How it was run: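 Growth of a checkpoint-deficient yeast mutant is measured after compound exposure. Values represent inhibition relative to vehicle.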

[6] = NCI Yeast Anticancer Drug Screen. Data for the mlh1 rad18 strain (AID 175); conditions: S. cerevisiae mlh1 rad18 strain growth inhibition, stronger effect = higher value
How it was run: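 Read-out is yeast growth inhibition, calculated against vehicle-only controls. The compound was applied to a strain engineered with DNA damage repair alterations.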

[7] = at 5.0 µM (retest, dose inferred, filed as 0.5)
[8] = at 50.0 µM (retest, dose inferred, filed as 5.0)

Measured: growth inhibition

Cc1cccc2c1Oc1cc(Cl)ccc1C2NC(=O)CCN1CCCCC1 (configuration not stated)
inactive: [1]; [7] -22% | [1]; [8] 24% | [2]; [7] -12% | [2]; [8] 3% | [2]; at 50.0 µM 25.9% | [3]; [7] -6% | [3]; [8] 21% | [4]; [7] 27% | [4]; [8] 26% | [4]; at 50.0 µM 65.7% | [5]; [7] 16% | [5]; [8] 20% | [5]; at 50.0 µM -14.7% | [6]; [7] 14% | [6]; [8] 57% | [6]; at 50.0 µM 69.1%
active: [1]; at 50.0 µM 85.2% | [3]; at 50.0 µM 86.3%

ON=C(Cc1ccccc1)Cc1ccccc1
23.2% (inactive) and 82.5% (active): [3]; at 50.0 µM
inactive: [1]; [7] 7% | [1]; [8] -7% | [1]; at 50.0 µM 20.4% and 1.3% | [2]; [7] -4% | [2]; [8] -8% | [2]; at 50.0 µM 5.7% and -6.9% | [3]; [7] 1% | [3]; [8] 34% | [4]; [7] 2% | [4]; [8] -8% | [4]; at 50.0 µM 46.2% and -4.6% | [5]; [7] -83% | [5]; [8] -3% | [5]; at 50.0 µM -2.8% and 17.2% | [6]; [7] 1% | [6]; [8] 9% | [6]; at 50.0 µM 61.8% and 27.9%

CC1(C)OC2C(O)C(O)C3OC(C)(C)OC3C2O1 (configuration not stated)
74.1% (active) and -2.4% (inactive): [4]; at 50.0 µM
inactive: [1]; [7] -20% | [1]; [8] 6% | [1]; at 50.0 µM 6% and 7.9% | [2]; [7] -13% | [2]; [8] 2% | [2]; at 50.0 µM 9.35% and -8.1% | [3]; [7] -6% | [3]; [8] 2% | [3]; at 50.0 µM 14.4% and 6.4% | [4]; [7] -1% | [4]; [8] 0% | [5]; [7] 2% | [5]; [8] 2% | [5]; at 50.0 µM 61% and 15.4% | [6]; [7] 25% | [6]; [8] 15% | [6]; at 50.0 µM 44% and 9.25%

O=C1OC(c2ccccc2)C(c2ccccc2)=C1c1ccccc1 (configuration not stated)
inactive: [1]; [7] -21% | [1]; at 50.0 µM -6% | [2]; [7] -18% | [2]; at 50.0 µM -2.8% | [3]; [7] -3% | [3]; at 50.0 µM 7.1% | [4]; [7] -2% | [4]; at 50.0 µM -29% | [5]; [7] 9% | [5]; at 50.0 µM 9% | [6]; [7] 4% | [6]; at 50.0 µM 3.65%
active: [1]; [8] 91% | [2]; [8] 92% | [3]; [8] 91% | [4]; [8] 86% | [5]; [8] 91% | [6]; [8] 90%

Cc1cc(C)[nH]c(=O)n1
inactive: [1]; [7] -2% | [1]; [8] 16% | [2]; [7] -1% | [2]; [8] 11% | [2]; at 50.0 µM -16.4% and 2.9% | [3]; [7] 2% | [3]; [8] 7% | [3]; at 50.0 µM -9.15% and 22.4% | [4]; [7] 6% | [4]; [8] 13% | [4]; at 50.0 µM -18.1% and 22.9% | [5]; [7] -4% | [5]; [8] -2% | [5]; at 50.0 µM -2.25% and 14.7% | [6]; [7] -2% | [6]; [8] 7% | [6]; at 50.0 µM -14.6% and 45.2%
-22.4% (inactive) and 84.2% (active): [1]; at 50.0 µM

Fc1ccc(NC(=S)SCc2ccc3c(c2)OCO3)cc1
active: [1]; [8] 98% | [1]; at 50.0 µM 99% | [2]; [8] 99% | [2]; at 50.0 µM 98.5% | [3]; [8] 99% | [3]; at 50.0 µM 99.5% | [4]; [8] 95% | [4]; at 50.0 µM 98.5% | [5]; [8] 97% | [5]; at 50.0 µM 98.9% | [6]; [8] 95% | [6]; at 50.0 µM 99.3%
inactive: [1]; [7] 3% | [2]; [7] 1% | [3]; [7] 3% | [4]; [7] -13% | [5]; [7] -8% | [6]; [7] -4%

CCCC(C)NCCOC(=O)C(c1ccccc1)C1CCCCC1 (configuration not stated)
active: [1]; at 50.0 µM 85.6% | [3]; at 50.0 µM 85.5% | [6]; at 50.0 µM 73.2%
inactive: [1]; [7] -11% | [1]; [8] 49% | [2]; [7] 3% | [2]; [8] 36% | [2]; at 50.0 µM 14.2% | [3]; [7] -3% | [3]; [8] 60% | [4]; [7] -2% | [4]; [8] 36% | [4]; at 50.0 µM 34.3% | [5]; [7] 0% | [5]; [8] 49% | [5]; at 50.0 µM 57.5% | [6]; [7] 1% | [6]; [8] 61%

Cc1c2cc[n+](C)cc2c(C)c2c1[nH]c1ccccc12
inactive: [1]; [7] 28% | [1]; [8] 68% | [1]; at 50.0 µM 27.5% and 40.4% | [2]; [7] 18% | [2]; [8] 22% | [2]; at 50.0 µM 29.2% and -21.1% | [3]; [7] 28% | [3]; [8] 36% | [4]; [7] 27% | [4]; [8] 32% | [4]; at 50.0 µM 23.8% and 2.8% | [5]; [7] 12% | [5]; [8] 31% | [5]; at 50.0 µM 62.8% and -38.5% | [6]; [7] 16% | [6]; [8] 39% | [6]; at 50.0 µM 54.5% and 26.9%
75.7% (active) and -25% (inactive): [3]; at 50.0 µM

CCCCCCCCCCCCSC(=NC)NC
active: [1]; [8] 99% and 98% | [1]; at 50.0 µM 99.5% and 99.4% | [2]; [8] 100% and 98% | [2]; at 50.0 µM 99.7% and 99.5% | [3]; [8] 99% | [3]; at 50.0 µM 99.4% and 99.1% | [4]; [8] 99% | [4]; at 50.0 µM 96.2% and 98% | [5]; [8] 100% | [5]; at 50.0 µM 99.5% and 99% | [6]; [8] 99% and 98% | [6]; at 50.0 µM 99.1% and 98.8%
inactive: [1]; [7] 65% and 27% | [2]; [7] 48% and 19% | [4]; [7] 4% and -9% | [6]; [7] 27% and 24%
91% (active) and 46% (inactive): [5]; [7]
80% (active) and 65% (inactive): [3]; [7]
